# Test results taken from PubChem BioAssay (Tox21).
# Unmarked numbers belong to inactive results. Active and inactive are the calls of the source. Calls come from the whole dose curve.
# Biological target: Androgen receptor (Homo sapiens) (UniProt P10275)
# Assay: qHTS assay to identify small molecule agonists of the androgen receptor (AR) signaling pathway in the presence of an antagonist (AID 1259381); note: nearly all actives have a fitted effect of over 15% in size
# Conditions: MDA-kb2 MMTV-luciferase, AR agonist + nilutamide, 16 h; series mostly up to 92.4 µM; activation: at the top concentration
# Excerpt: National Center for Advancing Translational Sciences [NCATS] NIH Chemical Genomics Center [NCGC] U.S. Environmental Protection Agency [EPA] National Institutes of Environmental Health Sciences [NIEHS] National Toxicology Program [NTP] Assay overview: Androgen receptor (AR) is an important member of nuclear receptor family. Its signaling plays a critical role in AR-dependent prostate cancer and other androgen related diseases. Considerable attention has been given in the past decades to develop methods to study and screen for the environmental chemicals that have the potential to interfere with metabolic homeostasis, reproduction, developmental and behavioral functions. Therefore AR binding assay for screening against androgen agonists and antagonists can be used to identify potential endocrine disruptors. MDA-kb2 cells (from ATCC, deposited by Wilson et al.) are human breast carcinoma cells that were stably transfected with a luciferase reporter gene under control of the MMTV promoter that contains response elements for both androgen receptor (AR) and glucocorticoid receptor (GR). This particular screening for measuring luciferase reporter gene activity using MDA-kb2 cells against Tox21 10K library compounds is a confirmation study on agonist mode screening in the presence of AR-antagonist compound (Nilutamide) at 3.0uM final concentration.
# Assay Protocol Summary: MDA-kb2 cells (cells cultured without CO2) were dispensed at 3,000 cells/well in 4uL of culture medium into white wall/solid-bottom 1536-well plates (Corning Life Sciences, Corning, NY) using a Multidrop Combi (Thermo Fisher Scientific Inc., Waltham, MA) dispenser. The assay plates were incubated at 37C and 0% CO2 for 5hr. One uL of 3.0uM (final concentration) Nilutamide or assay buffer was added using two separate tips of Flying Reagent Dispenser (FRD, Aurora Discovery, San Diego, CA). Then 23nL of compounds dissolved in DMSO at 15 concentrations and positive controls were transferred to the assay plates using a Pintool station (Wako, San Diego, CA). The assay plates were incubated at 37C and 0% CO2 for 16hr. For luciferase read, 4uL/well ONE-Glo reagent (Promega Corporation, Madison, WI) was added to each well of the assay plates using FRD. After 30min incubation at room temperature, the luminescence signal was measured using a ViewLux plate reader (PerkinElmer, Shelton, CT).
# % is set by controls: 0 for no effect and ±100 for the full control effect; potency is the fitted concentration of half-maximal effect.
# Androgen receptor (Homo sapiens), sequence (P10275 whole entry, looked up): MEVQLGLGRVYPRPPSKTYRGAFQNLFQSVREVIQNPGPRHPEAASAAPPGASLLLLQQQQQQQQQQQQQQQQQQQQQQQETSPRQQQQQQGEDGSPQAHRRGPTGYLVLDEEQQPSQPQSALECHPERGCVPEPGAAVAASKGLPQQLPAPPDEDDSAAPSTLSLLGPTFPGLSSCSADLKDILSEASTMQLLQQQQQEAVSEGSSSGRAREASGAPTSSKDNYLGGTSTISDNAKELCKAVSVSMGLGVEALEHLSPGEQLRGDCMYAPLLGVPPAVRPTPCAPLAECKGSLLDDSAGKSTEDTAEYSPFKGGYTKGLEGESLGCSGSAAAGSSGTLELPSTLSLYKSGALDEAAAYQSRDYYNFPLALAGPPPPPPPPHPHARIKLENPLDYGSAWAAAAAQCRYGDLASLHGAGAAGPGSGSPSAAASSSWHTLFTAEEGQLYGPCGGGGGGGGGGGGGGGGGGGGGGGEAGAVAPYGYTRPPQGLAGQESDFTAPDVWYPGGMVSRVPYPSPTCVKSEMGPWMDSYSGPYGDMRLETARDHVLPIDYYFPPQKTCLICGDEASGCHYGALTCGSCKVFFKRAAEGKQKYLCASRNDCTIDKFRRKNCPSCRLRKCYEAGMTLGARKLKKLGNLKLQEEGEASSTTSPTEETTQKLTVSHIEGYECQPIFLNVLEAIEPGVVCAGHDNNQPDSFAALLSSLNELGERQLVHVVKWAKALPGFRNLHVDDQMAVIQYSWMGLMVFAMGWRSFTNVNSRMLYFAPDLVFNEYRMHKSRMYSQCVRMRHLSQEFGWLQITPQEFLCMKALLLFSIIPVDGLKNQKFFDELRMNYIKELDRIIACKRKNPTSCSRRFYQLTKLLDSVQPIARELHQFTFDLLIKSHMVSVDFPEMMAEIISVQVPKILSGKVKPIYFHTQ
SMILES,activation,Potency
C=C1C(C)(C)[C@@]2(Cl)C(Cl)[C@]1(Cl)C(Cl)(Cl)C2(Cl)Cl (stereo not given in full),-4.84%,
O=C(O)Cc1ccc(OCCNC[C@H](O)c2ccccc2)cc1,0.242% [at 42.5 µM],
Cc1ccc(CCn2c3c(c4cc(Cl)ccc42)CN(C)CC3)cn1,-0.0315% [at 42.5 µM],
CC(=O)O[C@@H]1C[C@@H]2CC[C@@]1(C)C2(C)C,8.95%,
CCC(C)c1cc([N+](=O)[O-])cc([N+](=O)[O-])c1OC(=O)OC(C)C (stereo not given),-9.43%,
CCCCCCCCCCCCN(CCO)CCO,-10.1%,
CCCC(=O)OCC(COC(=O)CCC)OC(=O)CCC,-2.08%,
C[C@]12CC[C@H]3C(=CCc4cc(O)ccc43)[C@@H]1CCC2=O,,5.45 µM (active)
CC(=O)OC1CCCCC1,2.06%,
O=C1OC(OC(=O)c2cccnc2Nc2cccc(C(F)(F)F)c2)c2ccccc21 (stereo not given),-3.27% [at 42.5 µM],
CCCCCCOc1ccc(O)cc1,-0.384%,
CC(C)(C)c1n[nH]c(=O)n(N)c1=O,0.488%,
CC(C)(C)c1cc(CCC(=O)NCCCCCCNC(=O)CCc2cc(C(C)(C)C)c(O)c(C(C)(C)C)c2)cc(C(C)(C)C)c1O,-3.66%,
Nc1ccc2cc3ccc(N)cc3nc2c1,,inactive
CC1=CP(=O)(c2ccccc2)CC1 (stereo not given),-0.784%,
CCc1ccc(C)nc1,0.404%,
Cn1cccc1,0.0442%,
O=C1c2c(O)ccc(O)c2C(=O)c2c(NCCNCCO)ccc(NCCNCCO)c21,-8.65% [at 42.5 µM],
Cc1cccc(N(C)C)c1,-2.95%,
CC1CCCCC1,-0.255%,

SMILES,activation,Potency
COc1cccc(OC)c1O,-0.765%,
CCCCCCCOC(=O)c1ccccc1C(=O)OCCCCCCC,3.46%,
Cc1ccc(-n2[nH]c(C)c(N=Nc3cccc(-c4cccc(C(=O)O)c4)c3O)c2=O)cc1C,-2.97% [at 42.5 µM],
CCOB(OCC)OCC,-0.662%,
C=C/C=C/C=C/CCCCC,5.43% [at 19 µM],
O=C1C=CC(=O)N1c1ccccc1,-10.2%,
C=C(C)CCCC,9.43%,
O=C(Oc1ccccc1)c1cccc(C(=O)Oc2ccccc2)c1,,0.644 µM (active)
CCCSS/C(CCO)=C(\C)N(C=O)Cc1cnc(C)nc1N,-1.05% [at 42.5 µM],
C[n+]1c2cc(N)ccc2cc2ccc(N)cc21 (tested in a mixture with another compound),-8.33% [at 42.5 µM],
CCCCOCC,-0.306%,
Cc1c(C(=O)O)cccc1[N+](=O)[O-],-1.37%,
N#CSCSc1nc2ccccc2s1,3.07%,
C[Si](C)(C)Cl,0.172%,
C=CC(C)(CCC=C(C)C)OC(=O)/C=C/c1ccccc1 (stereo not given),0.25%,
OCCN1CN(CCO)CN(CCO)C1,-3.48%,
c1cc(OCC2CO2)cc(OCC2CO2)c1 (stereo not given),-3.83%,
CCCN(CCc1cccs1)[C@H]1CCc2c(O)cccc2C1,-1.88% [at 42.5 µM],
CCC1CCCCC1,0.0625%,
Cc1ccc(O)cn1,-0.457%,
